The values that follow come from PubChem BioAssay (NCI).

This is part of a sample that, as a whole, favours compounds with a hit. Of some 83,000 tested, about 20% had one in any assay.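 Treatment: one concentration, 48 hours, 96-well format. Scoring: percent growth, with anything below 10 considered active.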 Calls of active or inactive are those of the source.

This assay concerns MDA-MB-468 breast. The assay can be described thus: NCI-60 one-dose screen, 48 h (100 = growth as untreated, 0 = no growth, -100 = all killed). The conditions noted are these: 10 µM unless noted.
Turning to `Nc1nc(N(Cc2ccccc2)c2ccccc2)c2cn[nH]c2n1`, the growth is 33.3% (inactive).
As to `N#Cc1c(-c2ccc(Cl)cc2)nc(SCc2ccc([N+](=O)[O-])cc2)nc1N1CCNCC1`, the growth is -44.2% (active).
For the compound `O=[N+]([O-])c1cccc(/C=C/c2ccccn2)c1`, the growth was 48.1% (inactive).
Turning to `Cc1cccc(Cc2cnc(NC(=O)/C=C/c3ccco3)s2)c1`, the growth was 31.2% (inactive).
With `CCN1C(=O)N(CC)C2C1N=C(SC)N2/N=C/C=C/c1ccccc1OC` (stereo unspecified), the growth was 1.3% (active).
In the case of `CCc1nnc(NC(=O)c2nnn(-c3ccccc3)c2-c2ccco2)s1`, the growth was 95.9% (inactive).
With `C#Cc1ccc(-n2c(/C=C/c3ccc(Cl)c(F)c3)nc3ncccc3c2=O)cc1`, the growth is -74.5% (active).
As for `CCc1ccc(/C=C/c2ccc(O)c3ncccc23)[n+](C)c1`, the growth was 19.6% (inactive).
The figure for `C=CC(=O)Nc1cccc(-c2nc(SC)nc(Nc3ccccc3OC)c2C#N)c1` is 18.2% (inactive).
Under `Cc1ccccc1CCO` stands 97.5% (inactive).
As for `O=C1c2cccnc2C(=O)c2c1c(C(=O)OCCN1CCCCC1)c1ccccn21`, the growth is -16.6% (active).
For `COc1cc(-c2noc(C[C@@H](NC(=O)OCc3ccccc3)C(C)C)n2)cc(OC)c1OC`, the growth is 88.5% (inactive).
`CC1CN(/N=C/c2ccc([N+](=O)[O-])o2)C(=N)O1` (stereo unspecified): the growth was 89.6% (inactive).
On to `O=C1C(Cl)=C(NCCN2CCOCC2)C(=O)c2ncccc21`, for which the growth is -74.1% (active).
The figure for `CCCOc1nc(SCCC)nc2c1cnn2-c1ccccc1` is 106% (inactive); for `Cl/C(=N\Nc1ccccc1)c1ccccc1` it is 79% (inactive).
